Holding throughout (experiment): DAPPL (digital affinity profiling via proximity ligation, sequencing); 10 mM Tris-HCl pH 7.5, 50 mM NaCl, 1 mM DTT, 4% glycerol, room temperature, 30 min; GST-TFs on glutathione beads, 16-mer random dsDNA library, 0.1% formaldehyde crosslink after washing; high values mean tight binding
The target in assay [1] is T1, FLI1 (Homo sapiens, UniProt Q01543 1-452).
T1 sequence: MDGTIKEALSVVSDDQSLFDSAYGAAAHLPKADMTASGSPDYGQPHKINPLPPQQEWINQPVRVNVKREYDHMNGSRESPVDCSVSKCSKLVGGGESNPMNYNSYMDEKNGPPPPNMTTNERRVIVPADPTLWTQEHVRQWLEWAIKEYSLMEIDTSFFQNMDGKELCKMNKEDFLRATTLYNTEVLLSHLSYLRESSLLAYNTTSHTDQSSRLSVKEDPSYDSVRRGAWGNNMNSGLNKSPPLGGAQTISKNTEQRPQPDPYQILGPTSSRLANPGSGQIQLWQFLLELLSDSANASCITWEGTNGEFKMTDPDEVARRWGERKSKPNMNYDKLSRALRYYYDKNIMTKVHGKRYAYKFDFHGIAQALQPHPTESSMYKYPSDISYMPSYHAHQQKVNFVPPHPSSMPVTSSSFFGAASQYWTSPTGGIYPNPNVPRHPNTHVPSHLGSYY
The settings on record: protein: recombinant; tags: N-terminal GST; dsDNA, one strand shown. In outline:
(§1)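 Pools were built from human transcription factors expressed in yeast as GST fusions, captured on glutathione beads and DNA-barcoded, along with a tag-only sample. Incubation with 200 nmole of a 16-mer random double-stranded DNA library lasted 30 min at room temperature in Tris/NaCl/DTT/glycerol buffer, and was followed by washing, 0.1% formaldehyde crosslinking, proximity ligation, PCR amplification and Illumina NextSeq500 sequencing. Binding signal is the quotient of each hexamer's read frequency for a factor and its frequency for the tag-only sample.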

The target in assay [2] is T2, ELK1 (Homo sapiens, UniProt P19419 1-428).
T2 sequence: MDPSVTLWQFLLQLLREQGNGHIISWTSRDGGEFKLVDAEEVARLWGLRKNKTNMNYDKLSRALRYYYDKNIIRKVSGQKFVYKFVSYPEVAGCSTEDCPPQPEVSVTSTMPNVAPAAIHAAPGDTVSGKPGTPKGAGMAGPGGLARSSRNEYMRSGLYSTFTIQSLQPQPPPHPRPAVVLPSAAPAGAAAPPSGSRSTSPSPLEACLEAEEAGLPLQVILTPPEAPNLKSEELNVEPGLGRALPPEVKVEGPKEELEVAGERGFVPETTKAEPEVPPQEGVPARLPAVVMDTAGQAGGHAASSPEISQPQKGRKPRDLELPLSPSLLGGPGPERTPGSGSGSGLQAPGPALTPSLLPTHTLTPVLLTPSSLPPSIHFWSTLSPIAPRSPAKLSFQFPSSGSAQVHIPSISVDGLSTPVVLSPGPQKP
The following applies: protein: recombinant; tags: N-terminal GST; dsDNA, one strand shown. In outline: as §1

Assay [3] deals with T3, GABPA (Homo sapiens, UniProt Q06546 1-454).
T3 sequence: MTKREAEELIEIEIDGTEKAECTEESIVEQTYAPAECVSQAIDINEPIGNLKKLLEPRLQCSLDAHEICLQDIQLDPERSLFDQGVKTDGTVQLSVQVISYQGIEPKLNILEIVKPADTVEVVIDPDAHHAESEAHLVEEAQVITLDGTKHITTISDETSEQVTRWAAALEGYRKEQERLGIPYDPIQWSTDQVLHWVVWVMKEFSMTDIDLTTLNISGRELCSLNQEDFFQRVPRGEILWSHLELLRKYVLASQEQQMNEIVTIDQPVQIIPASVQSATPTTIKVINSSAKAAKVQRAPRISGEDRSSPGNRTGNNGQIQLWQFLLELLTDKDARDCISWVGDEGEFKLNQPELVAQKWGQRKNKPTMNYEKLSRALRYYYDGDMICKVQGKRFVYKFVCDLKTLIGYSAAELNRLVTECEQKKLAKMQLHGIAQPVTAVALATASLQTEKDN
The settings on record: protein: recombinant; tags: N-terminal GST; dsDNA, one strand shown. In outline:
as §1

Assay [4] has as its target T4, ERG (Homo sapiens, UniProt P11308 1-479).
T4 sequence: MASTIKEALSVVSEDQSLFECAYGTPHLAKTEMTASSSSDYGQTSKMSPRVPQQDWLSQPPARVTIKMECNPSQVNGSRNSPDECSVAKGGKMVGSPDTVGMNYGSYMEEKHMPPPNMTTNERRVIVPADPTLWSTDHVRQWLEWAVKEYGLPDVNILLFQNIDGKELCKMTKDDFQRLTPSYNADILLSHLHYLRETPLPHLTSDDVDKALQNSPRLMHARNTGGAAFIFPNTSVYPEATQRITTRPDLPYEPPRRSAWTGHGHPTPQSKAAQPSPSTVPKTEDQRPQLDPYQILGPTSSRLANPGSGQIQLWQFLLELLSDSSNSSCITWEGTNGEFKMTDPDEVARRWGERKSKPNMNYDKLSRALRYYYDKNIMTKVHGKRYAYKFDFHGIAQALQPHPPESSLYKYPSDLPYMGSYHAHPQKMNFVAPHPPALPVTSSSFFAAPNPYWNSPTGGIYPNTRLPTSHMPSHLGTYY
The following applies: protein: recombinant; tags: N-terminal GST; dsDNA, one strand shown. In outline: as §1

The target in assay [5] is ELF1 (Homo sapiens, UniProt P32519 1-619). The following applies: protein: recombinant; tags: N-terminal GST; dsDNA, one strand shown. In outline: as §1
Assay [6] has as its target T5, EHF (Homo sapiens, UniProt Q9NZC4 1-300).
T5 sequence: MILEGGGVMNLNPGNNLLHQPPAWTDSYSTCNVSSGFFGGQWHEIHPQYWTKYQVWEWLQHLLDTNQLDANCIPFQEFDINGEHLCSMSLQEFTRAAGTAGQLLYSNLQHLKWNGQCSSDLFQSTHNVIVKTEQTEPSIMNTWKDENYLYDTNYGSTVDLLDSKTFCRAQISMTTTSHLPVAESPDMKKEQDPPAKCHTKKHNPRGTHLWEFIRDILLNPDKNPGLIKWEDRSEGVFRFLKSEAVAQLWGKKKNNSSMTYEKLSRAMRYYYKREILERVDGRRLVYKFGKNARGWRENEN
The following applies: protein: recombinant; tags: N-terminal GST; dsDNA, one strand shown. The method, boiled down:
as §1

The target in assay [7] is SPI1 (Homo sapiens, UniProt P17947 1-270). The following applies: protein: recombinant; tags: N-terminal GST; dsDNA, one strand shown. The method, boiled down: as §1
Assay [8] deals with SPIB (Homo sapiens, UniProt Q01892 1-262). The following applies: protein: recombinant; tags: N-terminal GST; dsDNA, one strand shown. The method, boiled down:
as §1

Assay [9] has as its target T6, ELK3 (Homo sapiens, UniProt P41970 1-407).
T6 sequence: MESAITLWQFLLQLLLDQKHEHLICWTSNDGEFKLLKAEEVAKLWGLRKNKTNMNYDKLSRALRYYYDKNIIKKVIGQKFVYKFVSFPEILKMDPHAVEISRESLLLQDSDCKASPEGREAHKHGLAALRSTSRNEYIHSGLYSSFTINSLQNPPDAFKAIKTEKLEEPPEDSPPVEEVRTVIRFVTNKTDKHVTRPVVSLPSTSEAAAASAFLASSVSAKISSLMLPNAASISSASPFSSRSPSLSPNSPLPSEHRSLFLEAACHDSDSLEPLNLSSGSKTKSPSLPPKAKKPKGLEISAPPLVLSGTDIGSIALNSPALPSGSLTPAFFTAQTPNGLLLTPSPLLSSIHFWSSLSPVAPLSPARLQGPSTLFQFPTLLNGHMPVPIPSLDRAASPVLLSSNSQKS
The settings on record: protein: recombinant; tags: N-terminal GST; dsDNA, one strand shown. The method, boiled down: as §1

Assay [10] deals with T7, FEV (Homo sapiens, UniProt Q99581 1-238).
T7 sequence: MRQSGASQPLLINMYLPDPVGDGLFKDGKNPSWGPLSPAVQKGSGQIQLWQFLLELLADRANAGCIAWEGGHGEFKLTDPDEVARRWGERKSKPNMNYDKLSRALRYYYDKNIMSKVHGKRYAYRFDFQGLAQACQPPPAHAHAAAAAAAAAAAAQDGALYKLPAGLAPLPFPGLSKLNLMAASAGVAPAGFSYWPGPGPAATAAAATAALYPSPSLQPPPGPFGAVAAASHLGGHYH
The following applies: protein: recombinant; tags: N-terminal GST; dsDNA, one strand shown. In outline: as §1

Assay [11] addresses ETV5 (Homo sapiens, UniProt P41161 1-510). The following applies: protein: recombinant; tags: N-terminal GST; dsDNA, one strand shown. In outline:
as §1

For assay [12], the target named is HSF1 (Homo sapiens, UniProt Q00613 1-529). The settings on record: protein: recombinant; tags: N-terminal GST; chain copies: 3; dsDNA, one strand shown. The method, boiled down:
as §1

Assay [13] has as its target T8, SPIC (Homo sapiens, UniProt Q8N5J4 1-248).
T8 sequence: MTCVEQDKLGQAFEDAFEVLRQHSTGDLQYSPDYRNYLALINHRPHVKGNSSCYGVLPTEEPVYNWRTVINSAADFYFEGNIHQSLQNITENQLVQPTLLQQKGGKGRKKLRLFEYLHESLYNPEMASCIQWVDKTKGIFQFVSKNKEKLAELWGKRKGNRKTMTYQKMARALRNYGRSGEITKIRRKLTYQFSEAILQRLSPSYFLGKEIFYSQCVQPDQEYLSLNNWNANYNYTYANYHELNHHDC
The settings on record: protein: recombinant; tags: N-terminal GST; dsDNA, one strand shown. In outline: as §1

Assay [14] deals with ELF4 (Homo sapiens, UniProt Q99607 1-663). The settings on record: protein: recombinant; tags: N-terminal GST; dsDNA, one strand shown. In outline: as §1
In assay [15] the target is T9, ELK4 (Homo sapiens, UniProt P28324-2 1-405).
T9 sequence: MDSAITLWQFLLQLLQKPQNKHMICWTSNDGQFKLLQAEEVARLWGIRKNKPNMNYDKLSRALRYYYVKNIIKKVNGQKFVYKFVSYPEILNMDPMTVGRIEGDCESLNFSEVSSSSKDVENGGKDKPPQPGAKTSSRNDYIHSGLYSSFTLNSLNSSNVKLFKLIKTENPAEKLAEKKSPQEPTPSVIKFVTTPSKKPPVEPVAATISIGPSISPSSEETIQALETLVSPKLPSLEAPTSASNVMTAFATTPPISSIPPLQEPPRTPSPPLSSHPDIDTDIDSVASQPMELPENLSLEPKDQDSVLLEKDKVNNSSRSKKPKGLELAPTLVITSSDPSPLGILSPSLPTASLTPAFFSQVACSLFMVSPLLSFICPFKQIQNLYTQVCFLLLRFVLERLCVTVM
The settings on record: protein: recombinant; tags: N-terminal GST; dsDNA, one strand shown. In outline: as §1

For assay [16], the target named is T10, ETV2 (Homo sapiens, UniProt O00321 1-342).
T10 sequence: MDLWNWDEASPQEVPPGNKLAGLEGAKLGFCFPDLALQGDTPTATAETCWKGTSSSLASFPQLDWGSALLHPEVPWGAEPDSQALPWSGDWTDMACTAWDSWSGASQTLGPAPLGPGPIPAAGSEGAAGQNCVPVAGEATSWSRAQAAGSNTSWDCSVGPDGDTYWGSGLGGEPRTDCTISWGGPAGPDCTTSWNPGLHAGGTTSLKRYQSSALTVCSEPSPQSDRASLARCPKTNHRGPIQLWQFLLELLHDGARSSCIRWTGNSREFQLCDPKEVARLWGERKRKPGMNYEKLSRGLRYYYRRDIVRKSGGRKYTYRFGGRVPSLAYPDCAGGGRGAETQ
The settings on record: protein: recombinant; tags: N-terminal GST; dsDNA, one strand shown. The method, boiled down:
as §1

Assay [17] has as its target T11, ELF3 (Homo sapiens, UniProt P78545 1-371).
T11 sequence: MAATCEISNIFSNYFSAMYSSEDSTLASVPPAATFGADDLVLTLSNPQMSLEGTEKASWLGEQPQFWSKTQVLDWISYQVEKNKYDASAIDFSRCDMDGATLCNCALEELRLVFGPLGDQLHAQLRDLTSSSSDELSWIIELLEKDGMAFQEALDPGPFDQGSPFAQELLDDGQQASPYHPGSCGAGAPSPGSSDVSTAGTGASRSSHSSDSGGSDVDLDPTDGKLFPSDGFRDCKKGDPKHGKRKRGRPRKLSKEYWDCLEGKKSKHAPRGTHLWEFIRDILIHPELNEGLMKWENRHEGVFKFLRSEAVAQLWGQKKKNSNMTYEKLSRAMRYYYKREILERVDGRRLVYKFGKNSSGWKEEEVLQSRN
The following applies: protein: recombinant; tags: N-terminal GST; dsDNA, one strand shown. In outline:
as §1

Assay [18] deals with CRX (Homo sapiens, UniProt O43186 1-299). The settings on record: protein: recombinant; tags: N-terminal GST; dsDNA, one strand shown. The method, boiled down:
as §1

For assay [19], the target named is ETV1 (Homo sapiens, UniProt P50549 1-477). The settings on record: protein: recombinant; tags: N-terminal GST; dsDNA, one strand shown. The method, boiled down:
as §1

HSF1, sequence (Q00613 whole entry): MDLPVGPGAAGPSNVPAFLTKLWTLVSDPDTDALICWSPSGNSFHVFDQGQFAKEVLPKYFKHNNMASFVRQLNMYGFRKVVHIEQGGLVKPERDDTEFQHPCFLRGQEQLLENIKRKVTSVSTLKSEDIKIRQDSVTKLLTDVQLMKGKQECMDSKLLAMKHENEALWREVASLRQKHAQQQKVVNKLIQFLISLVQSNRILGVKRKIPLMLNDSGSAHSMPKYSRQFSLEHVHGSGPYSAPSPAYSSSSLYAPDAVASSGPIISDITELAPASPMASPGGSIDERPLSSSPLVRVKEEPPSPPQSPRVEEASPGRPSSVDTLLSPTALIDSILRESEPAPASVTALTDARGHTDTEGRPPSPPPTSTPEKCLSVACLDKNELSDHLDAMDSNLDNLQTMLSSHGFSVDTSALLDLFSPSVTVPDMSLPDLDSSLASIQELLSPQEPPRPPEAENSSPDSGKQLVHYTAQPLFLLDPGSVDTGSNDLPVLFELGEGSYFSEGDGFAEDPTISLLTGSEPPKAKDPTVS
ELF1, sequence (P32519 whole entry): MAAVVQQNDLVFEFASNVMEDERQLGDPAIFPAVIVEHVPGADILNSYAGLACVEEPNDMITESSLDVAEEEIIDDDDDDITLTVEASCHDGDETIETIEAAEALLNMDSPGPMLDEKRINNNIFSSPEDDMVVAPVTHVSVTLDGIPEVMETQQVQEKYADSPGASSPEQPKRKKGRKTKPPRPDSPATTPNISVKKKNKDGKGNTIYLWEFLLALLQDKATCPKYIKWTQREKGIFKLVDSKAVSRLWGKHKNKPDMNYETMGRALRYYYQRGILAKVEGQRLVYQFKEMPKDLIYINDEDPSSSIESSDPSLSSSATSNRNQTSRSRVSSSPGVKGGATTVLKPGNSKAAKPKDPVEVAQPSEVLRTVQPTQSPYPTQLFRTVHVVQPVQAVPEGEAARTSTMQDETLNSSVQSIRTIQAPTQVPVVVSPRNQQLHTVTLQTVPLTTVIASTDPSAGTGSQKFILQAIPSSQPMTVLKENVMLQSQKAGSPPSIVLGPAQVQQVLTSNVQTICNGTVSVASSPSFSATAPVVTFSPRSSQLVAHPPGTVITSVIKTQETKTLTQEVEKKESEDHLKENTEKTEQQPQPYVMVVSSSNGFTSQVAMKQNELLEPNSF
ETV1, sequence (P50549 whole entry): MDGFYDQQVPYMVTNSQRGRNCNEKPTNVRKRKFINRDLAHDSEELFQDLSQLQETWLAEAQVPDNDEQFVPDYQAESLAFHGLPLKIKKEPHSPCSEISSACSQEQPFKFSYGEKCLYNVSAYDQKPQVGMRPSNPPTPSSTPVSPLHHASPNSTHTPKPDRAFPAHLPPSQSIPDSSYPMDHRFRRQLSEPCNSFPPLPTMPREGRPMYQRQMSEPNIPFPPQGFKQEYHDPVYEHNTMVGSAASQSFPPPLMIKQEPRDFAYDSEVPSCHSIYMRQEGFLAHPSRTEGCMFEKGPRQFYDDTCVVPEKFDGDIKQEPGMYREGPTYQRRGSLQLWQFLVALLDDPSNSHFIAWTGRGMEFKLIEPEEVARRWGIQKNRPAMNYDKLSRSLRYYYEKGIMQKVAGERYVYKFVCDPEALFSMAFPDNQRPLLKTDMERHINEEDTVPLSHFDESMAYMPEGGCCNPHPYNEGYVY
CRX, sequence (O43186 whole entry): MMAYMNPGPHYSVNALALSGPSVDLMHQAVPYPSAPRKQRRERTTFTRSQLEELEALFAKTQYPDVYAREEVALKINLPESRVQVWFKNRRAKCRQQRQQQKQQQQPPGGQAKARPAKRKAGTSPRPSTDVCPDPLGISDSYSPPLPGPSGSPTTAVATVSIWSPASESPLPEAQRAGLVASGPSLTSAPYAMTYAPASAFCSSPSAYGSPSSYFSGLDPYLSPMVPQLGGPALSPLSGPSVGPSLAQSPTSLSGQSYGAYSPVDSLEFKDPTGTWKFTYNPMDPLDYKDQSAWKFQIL
SPIB, sequence (Q01892 whole entry): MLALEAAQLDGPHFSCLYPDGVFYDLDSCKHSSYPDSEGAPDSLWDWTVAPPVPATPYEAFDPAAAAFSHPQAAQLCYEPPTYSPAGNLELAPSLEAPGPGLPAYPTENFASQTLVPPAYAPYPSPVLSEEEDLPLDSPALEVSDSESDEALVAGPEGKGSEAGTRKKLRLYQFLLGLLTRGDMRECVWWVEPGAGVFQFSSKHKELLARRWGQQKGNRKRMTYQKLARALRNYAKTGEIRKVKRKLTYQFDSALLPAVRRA
ELF4, sequence (Q99607 whole entry): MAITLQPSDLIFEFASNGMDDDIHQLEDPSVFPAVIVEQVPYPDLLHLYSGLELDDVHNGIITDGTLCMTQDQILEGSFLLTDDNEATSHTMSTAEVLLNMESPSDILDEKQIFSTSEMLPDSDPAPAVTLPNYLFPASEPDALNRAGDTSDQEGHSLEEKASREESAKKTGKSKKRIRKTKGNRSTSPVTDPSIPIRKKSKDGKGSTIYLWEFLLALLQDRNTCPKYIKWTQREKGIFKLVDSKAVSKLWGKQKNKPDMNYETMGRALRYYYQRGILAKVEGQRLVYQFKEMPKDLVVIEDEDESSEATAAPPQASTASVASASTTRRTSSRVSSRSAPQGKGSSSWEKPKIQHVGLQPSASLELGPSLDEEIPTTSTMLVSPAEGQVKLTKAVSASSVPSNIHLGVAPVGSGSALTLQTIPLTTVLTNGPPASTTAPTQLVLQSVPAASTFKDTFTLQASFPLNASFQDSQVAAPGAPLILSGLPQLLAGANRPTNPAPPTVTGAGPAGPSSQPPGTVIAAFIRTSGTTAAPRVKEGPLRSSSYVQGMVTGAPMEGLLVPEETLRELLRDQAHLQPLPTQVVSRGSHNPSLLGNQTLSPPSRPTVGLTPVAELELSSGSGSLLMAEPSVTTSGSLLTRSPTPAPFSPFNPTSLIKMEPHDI
ETV5, sequence (P41161 whole entry): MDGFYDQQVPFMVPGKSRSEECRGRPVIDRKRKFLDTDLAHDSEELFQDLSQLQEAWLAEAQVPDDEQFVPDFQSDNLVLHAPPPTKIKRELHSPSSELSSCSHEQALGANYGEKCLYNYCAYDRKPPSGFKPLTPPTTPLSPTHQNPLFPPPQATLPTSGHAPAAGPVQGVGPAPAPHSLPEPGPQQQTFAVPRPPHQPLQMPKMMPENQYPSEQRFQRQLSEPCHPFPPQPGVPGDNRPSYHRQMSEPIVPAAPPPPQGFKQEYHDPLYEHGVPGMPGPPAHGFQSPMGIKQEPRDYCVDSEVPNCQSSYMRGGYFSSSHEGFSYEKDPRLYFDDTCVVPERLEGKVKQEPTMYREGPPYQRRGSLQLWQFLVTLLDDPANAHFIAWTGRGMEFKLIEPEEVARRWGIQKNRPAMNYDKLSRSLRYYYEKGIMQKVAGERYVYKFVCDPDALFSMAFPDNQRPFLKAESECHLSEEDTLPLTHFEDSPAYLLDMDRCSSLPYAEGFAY

With CCTCCG, the binding signal in assay [1] is 1.18 fold enrichment (6-mer frequency, TF over GST control); in assay [2], 1.55 fold enrichment (6-mer frequency, TF over GST control); in assay [3], 1.41 fold enrichment (6-mer frequency, TF over GST control); in [4], 1.35 fold enrichment (6-mer frequency, TF over GST control); in [5], 1.32 fold enrichment (6-mer frequency, TF over GST control); in [6] it was 1.24 fold enrichment (6-mer frequency, TF over GST control). Further, the binding signal in [7] is 1.41 fold enrichment (6-mer frequency, TF over GST control); in assay [8] it was 1.48 fold enrichment (6-mer frequency, TF over GST control); in assay [9] it was 1.38 fold enrichment (6-mer frequency, TF over GST control); in assay [10], 1.45 fold enrichment (6-mer frequency, TF over GST control); in [11] it was 1.34 fold enrichment (6-mer frequency, TF over GST control); in assay [12], 1.01 fold enrichment (6-mer frequency, TF over GST control). For the same sequence, the binding signal is 1.62 fold enrichment (6-mer frequency, TF over GST control) in [13]; 1.38 fold enrichment (6-mer frequency, TF over GST control) in assay [14]; 1.36 fold enrichment (6-mer frequency, TF over GST control) in assay [15]; 1.33 fold enrichment (6-mer frequency, TF over GST control) in assay [16]; 1.32 fold enrichment (6-mer frequency, TF over GST control) in [17]; 1.07 fold enrichment (6-mer frequency, TF over GST control) in assay [18]. Moreover, the binding signal in assay [19] was 1.4 fold enrichment (6-mer frequency, TF over GST control).

These data come from PMC7862700, “An all-to-all approach to the identification of sequence-specific readers for epigenetic DNA modifications on cytosine”.
